The source made the active and inactive calls. Unless noted, the rule behind the calls is not given here.
What was measured:
[1] = system: XIP peptide (Xip251-270) binding; test: small-molecule binders of XIP peptide, primary screen, biochemical, small-molecule microarray, fluorescence 635/667 nm, 0.1 µg/mL protein (AID 1182); settings: fluorescent protein binding, 635 nm, higher = more signal, called active from +8 up or from −8 down
XIP peptide (Xip251-270) = test: small-molecule binders of XIP peptide, primary screen, biochemical, small-molecule microarray, fluorescence 635/667 nm, 0.5 µg/mL protein (AID 1183); settings: small-molecule microarray binding, fluorescence 635 nm; higher = more signal
[2] = Plasmodium falciparum growth inhibition, primary screen, strain 3D7, DAPI fluorescence, 100 nL (AID 1184);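 note: parasites grown inside human red blood cells in medium with human serum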; settings: P. falciparum 3D7 growth, 3 d, higher = more signal
[3] = biological target: Homeobox protein Hox-A13 (Mus musculus) (UniProt Q62424); test: inhibitors of HoxA13-DNA binding, primary screen, biochemical, fluorescence polarization, labeled oligonucleotide (AID 1185); settings: 15 min, higher = more signal, called active from +8 up or from −8 down
[4] = inhibitors of hydroxyurea-induced Chk1 phosphorylation, primary screen, imaging, HeLa, phospho-Chk1 antibody, percent positive cells (AID 1186); settings: hydroxyurea-induced phospho-Chk1 immunofluorescence imaging, higher = more signal
[5] = inhibitors of hydroxyurea-induced Chk1 phosphorylation, primary screen, imaging, HeLa, phospho-Chk1 nuclear intensity (AID 1187); settings: hydroxyurea-induced phospho-Chk1 immunofluorescence imaging, higher = more signal

Homeobox protein Hox-A13 (Mus musculus), sequence (Q62424 whole entry, looked up): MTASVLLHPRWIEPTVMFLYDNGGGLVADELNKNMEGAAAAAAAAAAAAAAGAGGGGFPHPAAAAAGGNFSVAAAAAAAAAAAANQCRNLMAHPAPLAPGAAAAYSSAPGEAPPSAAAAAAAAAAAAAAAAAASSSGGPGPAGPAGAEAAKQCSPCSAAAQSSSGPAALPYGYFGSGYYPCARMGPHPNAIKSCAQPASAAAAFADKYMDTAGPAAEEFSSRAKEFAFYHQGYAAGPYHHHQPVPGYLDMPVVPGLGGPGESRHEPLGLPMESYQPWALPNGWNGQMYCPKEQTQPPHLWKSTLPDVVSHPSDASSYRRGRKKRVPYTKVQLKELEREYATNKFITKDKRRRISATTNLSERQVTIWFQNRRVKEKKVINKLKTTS

| Structure (SMILES) | composite z-score [1] | composite z-score (XIP peptide (Xip251-270)) | z-score [2] | z-score [3] | z-score [4] | z-score [5] |
| --- | --- | --- | --- | --- | --- | --- |
| O=C1O[C@@H](c2ccccc2)[C@@H](c2ccccc2)N2[C@@H](c3ccc(OCCO)cc3)[C@]3(C(=O)Nc4ccc(C#CCCO)cc43)[C@@H](C(=O)N3CCCCCCC3)[C@H]12 | 2.93 (inactive) | 0.883 | -2.22 | -12.2 (active) | -0.148 (inactive) | 0.224 (inactive) |
| CN(C)C(=O)[C@@]1(Cc2ccccc2)N=C(c2ccc(OCCCO)cc2)O[C@H]1c1ccccc1CN=[N+]=[N-] | 2.74 (inactive) | 0.746 | -2.11 | -1.69 (inactive) | 0.264 (inactive) | 0.492 (inactive) |
| COc1ccc([Si](C)(C)[C@H]2[C@H](CC(=O)N3CCC[C@H]3CO)O[C@@]3(C(=O)N(Cc4cccc(N5C(=O)COc6ccccc65)c4)c4ccccc43)[C@@H]2C)cc1 | 0.422 (inactive) | 0.74 | -1.56 | -3.12 (inactive) | 0.0942 (inactive) | 0.728 (inactive) |
| COC(=O)[C@]1(CO)N=C(c2ccc(OCCCO)cc2)O[C@@H]1c1ccccc1N=[N+]=[N-] | 0.816 (inactive) | 0.812 | -0.313 | -6.14 (inactive) | 0.0389 (inactive) | 0.0674 (inactive) |
| COCCOC(=O)N1C(=O)[C@@]2(c3ccccc31)[C@H](C(N)=O)[C@H]1C(=O)O[C@H](c3ccccc3)[C@H](c3ccccc3)N1[C@@H]2c1ccccc1OCCO | 3 (inactive) | 0.801 | -0.418 | -4.4 (inactive) | 0.228 (inactive) | 0.42 (inactive) |
| CCCC[C@@H]1C[C@H]1[C@@H](NS(=O)(=O)c1cccc2cccnc12)c1ccc(-c2ccccc2)cc1 | -0.111 (inactive) | -0.239 | -0.299 | -0.507 (inactive) | -0.121 (inactive) | 0.189 (inactive) |
| CCOc1ccc(N2C(=O)/C(=C/C=C/c3ccccc3OC)S(=O)(=O)C2c2cccc([N+](=O)[O-])c2)cc1 (configuration not stated) | -0.735 (inactive) | -0.299 | 0.418 | 1.37 (inactive) | -0.322 (inactive) | -0.16 (inactive) |
| COCCOC(=O)N1C(=O)[C@@]2(c3cc(C#CC4(O)CCCCCC4)ccc31)[C@H](c1ccc(OCCO)cc1)N1[C@H](c3ccccc3)[C@H](c3ccccc3)OC(=O)[C@H]1[C@@H]2C(=O)NC[C@H](O)c1ccccc1 | 0.437 (inactive) | 0.723 | -2.27 | 2.7 (inactive) | 0.0412 (inactive) | 0.0764 (inactive) |
| CC(C)NC(=O)[C@@]1(c2ccc([N+](=O)[O-])cc2)CC(=O)N(CC23CC4CC(CC(C4)C2)C3)[C@@H]1c1ccc(CO)cc1I | 0.805 (inactive) | 0.704 | -0.705 | -3.26 (inactive) | -0.122 (inactive) | 1.16 (inactive) |
| C=CCNC(=O)[C@H]1[C@@H]2C(=O)O[C@@H](c3ccccc3)[C@@H](c3ccccc3)N2[C@@H](c2ccc(O)cc2)[C@]12C(=O)N(C(=O)OCCOC)c1ccc(C#CC3=CCCCC3)cc12 | 0.514 (inactive) | 0.834 | -0.919 | -0.216 (inactive) | -0.411 (inactive) | -0.376 (inactive) |
| CC(C)C[C@@H]1NC(=O)[C@H]2C[C@@H](C(=O)O)[C@@H](c3ccc(O)cc3)N2C1=O | 0.0473 (inactive) | 0.86 | -0.251 | -2.19 (inactive) | -0.523 (inactive) | -0.332 (inactive) |
| CCCNC(=O)[C@@H]1c2ccccc2C(=O)N(c2ccc(C)cn2)[C@H]1c1ccc(CO)cc1 | -0.239 (inactive) | -0.314 | 0.167 | -2.4 (inactive) | 0.929 (inactive) | 0.52 (inactive) |
